# In PubChem BioAssay:
# Active and inactive are the calls of the source.
# Tests used:
# [1] = small molecules captured by biotinylated probe aFSTL3 – biochemical, small-molecule microarray, fluorescence 635/667, stem cell growth factor project, primary screen (AID 1064); conditions: higher = more signal;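 note: measures binding of the biotinylated anti-FSTL3 antibody to printed compounds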
# [2] = binders from COS7 lysate, DM2A8 probe, primary screen, torsin A project, cell lysate, small-molecule microarray, fluorescence 635/667 (AID 1065); conditions: higher = more signal, COS7 lysate expressing mutant human TOR1A
# [3] = small molecules captured by biotinylated probe aFGF2 – biochemical, small-molecule microarray, fluorescence 635/667, stem cell growth factor project, primary screen (AID 1067); conditions: higher = more signal;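 note: measures binding of biotinylated aFGF2 protein to printed compounds on slides; z-score merges feature fluorescence and signal-to-noise across triplicate slides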
# [4] = small molecules captured by biotinylated probe aFGF10 – biochemical, small-molecule microarray, fluorescence 635/667, stem cell growth factor project, primary screen (AID 1071); conditions: higher = more signal;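 note: score merges 667 nm spot intensity and signal to noise from triplicate slides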
# [5] = target: Neurogenic locus notch homolog protein 2 (Homo sapiens) (UniProt Q04721); experiment: small molecules binding Notch2 protein – biochemical, small-molecule microarray, 635 nm fluorescence, stem cell growth factors, primary screen (AID 1073); conditions: higher = more signal
# [6] = target: Pro-neuregulin-1, membrane-bound isoform (Homo sapiens) (UniProt Q02297); experiment: small molecules binding neuregulin-1 protein – biochemical, small-molecule microarray, fluorescence 635/667, psychiatric disease protein project, primary screen (AID 1075); conditions: NRG1 binding, 635 nm fluorescence, higher = more signal;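 note: score combines 667 nm spot fluorescence with signal to noise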
# [7] = tested on: Neuregulin-1 EGF-like domain; experiment: small molecules binding NRG1 EGF domain – biochemical, small-molecule microarray, 635 nm fluorescence, primary screen (AID 1081); conditions: higher = more signal;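 note: binding of the protein to compounds printed on small-molecule microarray slides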
# [8] = FRG1 expression reporter modulators in myotubes – cell-based, C2C12 myotubes, firefly/Renilla luciferase, luminescence, FRG1 inhibition for FSHD, primary screen (AID 1084); conditions: FRG1 promoter luciferase, higher = more signal, called active from +8 up or from −8 down
# [9] = small molecules captured by biotinylated probe aFST – biochemical, small-molecule microarray, fluorescence 635/667, stem cell growth factor project, primary screen (AID 1086); conditions: higher = more signal;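 note: score merges 667 nm fluorescence with signal-to-noise of each printed compound spot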
# [10] = binders of probe aHhip on microarray, primary screen, stem cell growth factor project, biochemical, small-molecule microarray, fluorescence 635/667 (AID 1087); conditions: higher = more signal;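 note: score merges spot fluorescence at 667nm with spot signal to noise ratio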
# [11] = tested on: PRMT1 (protein arginine N-methyltransferase 1); experiment: small molecules binding arginine methyltransferase PRMT1 – biochemical, small-molecule microarray, 635 nm fluorescence, primary screen (AID 1088); conditions: higher = more signal;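 note: binding of Prmt1 protein to compounds spotted on small-molecule microarray slides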
# [12] = growth effects on S. cerevisiae YJM789 – YJM789 clinical isolate, OD600, 24 h, basal, primary screen (AID 1089); conditions: higher = more signal, called active from +8 up or from −8 down;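 note: growth of clinical yeast isolate S. cerevisiae YJM 789 seeded 1000 cells per well; test concentration not given here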
# [13] = S. pombe growth modifiers, basal conditions – strain 972, OD600, 24 h, no modulator, primary screen (AID 1090);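 note: basal condition with compound alone and no growth modifier present; test concentration not given here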; conditions: S. pombe 972 growth, higher = more signal, called active from +8 up or from −8 down
# [14] = budding yeast growth modifiers under rapamycin – strain BY4716, OD600, 96 h, primary screen (AID 1091); note: test concentration not given here; conditions: S. cerevisiae BY4716 + rapamycin, higher = more signal, called active from +8 up or from −8 down
# [15] = target: Torsin-1A-interacting protein 2 (Homo sapiens) (UniProt Q8NFQ8); experiment: small molecules binding lysate-expressed LULL1 – cell lysate, human LULL1 lysate, 635/667 nm fluorescence, primary screen (AID 1092); conditions: small-molecule microarray, hLULL1 lysate binding, 635 nm fluorescence; higher = more signal;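 note: probe is lysate of COS7 cells overexpressing human LULL1; score merges per-feature 667 nm fluorescence with signal-to-noise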
# [16] = optical density change of DRC41 E. coli – strain DRC41, OD650, 24 h, E. coli filamentation project, primary screen (AID 1093);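 note: MC1000 strain lacking acrAB efflux and sulA so SOS filamentation is blocked; test concentration not given here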; conditions: E. coli DRC41 growth, higher = more signal, called active from +8 up or from −8 down
# [17] = probe aLefty2 binding to arrayed compounds – biochemical, biotinylated probe, 635/667 nm fluorescence, primary screen (AID 1094); conditions: small-molecule microarray, higher = more signal;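 note: score merges spot fluorescence near 667 nm with spot signal-to-noise ratio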
# [18] = tested on: Noggin (protein binding on small-molecule microarray); experiment: small molecules binding Noggin protein – biochemical, 635/667 nm fluorescence, primary screen (AID 1095); conditions: 635 nm fluorescence, higher = more signal;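 note: score merges 667 nm feature fluorescence with signal to noise over triplicate slides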
# [19] = target: Neurogenic locus notch homolog protein 3 (Homo sapiens) (UniProt Q9UM47); experiment: small molecules binding NOTCH3 protein – biochemical, 635/667 nm fluorescence, primary screen (AID 1096); conditions: small-molecule microarray, 635 nm fluorescence, higher = more signal
# [20] = probe aEGFR binding to arrayed compounds – biochemical, biotinylated probe, 635/667 nm fluorescence, primary screen (AID 1097); conditions: small-molecule microarray, higher = more signal;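 note: probe is a biotinylated anti-EGFR antibody binding compounds printed on slides; score combines fluorescence near 667 nm and signal to noise of each spot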
# Torsin-1A-interacting protein 2 (Homo sapiens), sequence (Q8NFQ8 whole entry, looked up): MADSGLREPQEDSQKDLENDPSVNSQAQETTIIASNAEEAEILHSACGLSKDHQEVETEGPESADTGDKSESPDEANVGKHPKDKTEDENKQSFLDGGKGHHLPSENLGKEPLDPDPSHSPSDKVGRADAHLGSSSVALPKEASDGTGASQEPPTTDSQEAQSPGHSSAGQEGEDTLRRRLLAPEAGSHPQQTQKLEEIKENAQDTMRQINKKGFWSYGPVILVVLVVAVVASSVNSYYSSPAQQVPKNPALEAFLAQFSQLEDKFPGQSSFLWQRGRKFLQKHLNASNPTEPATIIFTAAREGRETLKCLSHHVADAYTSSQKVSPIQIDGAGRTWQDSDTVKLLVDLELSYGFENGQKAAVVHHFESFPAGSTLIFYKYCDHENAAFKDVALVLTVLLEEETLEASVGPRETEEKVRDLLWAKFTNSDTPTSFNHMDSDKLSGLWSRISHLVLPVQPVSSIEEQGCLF
# Neurogenic locus notch homolog protein 3 (Homo sapiens), sequence (Q9UM47 whole entry, looked up): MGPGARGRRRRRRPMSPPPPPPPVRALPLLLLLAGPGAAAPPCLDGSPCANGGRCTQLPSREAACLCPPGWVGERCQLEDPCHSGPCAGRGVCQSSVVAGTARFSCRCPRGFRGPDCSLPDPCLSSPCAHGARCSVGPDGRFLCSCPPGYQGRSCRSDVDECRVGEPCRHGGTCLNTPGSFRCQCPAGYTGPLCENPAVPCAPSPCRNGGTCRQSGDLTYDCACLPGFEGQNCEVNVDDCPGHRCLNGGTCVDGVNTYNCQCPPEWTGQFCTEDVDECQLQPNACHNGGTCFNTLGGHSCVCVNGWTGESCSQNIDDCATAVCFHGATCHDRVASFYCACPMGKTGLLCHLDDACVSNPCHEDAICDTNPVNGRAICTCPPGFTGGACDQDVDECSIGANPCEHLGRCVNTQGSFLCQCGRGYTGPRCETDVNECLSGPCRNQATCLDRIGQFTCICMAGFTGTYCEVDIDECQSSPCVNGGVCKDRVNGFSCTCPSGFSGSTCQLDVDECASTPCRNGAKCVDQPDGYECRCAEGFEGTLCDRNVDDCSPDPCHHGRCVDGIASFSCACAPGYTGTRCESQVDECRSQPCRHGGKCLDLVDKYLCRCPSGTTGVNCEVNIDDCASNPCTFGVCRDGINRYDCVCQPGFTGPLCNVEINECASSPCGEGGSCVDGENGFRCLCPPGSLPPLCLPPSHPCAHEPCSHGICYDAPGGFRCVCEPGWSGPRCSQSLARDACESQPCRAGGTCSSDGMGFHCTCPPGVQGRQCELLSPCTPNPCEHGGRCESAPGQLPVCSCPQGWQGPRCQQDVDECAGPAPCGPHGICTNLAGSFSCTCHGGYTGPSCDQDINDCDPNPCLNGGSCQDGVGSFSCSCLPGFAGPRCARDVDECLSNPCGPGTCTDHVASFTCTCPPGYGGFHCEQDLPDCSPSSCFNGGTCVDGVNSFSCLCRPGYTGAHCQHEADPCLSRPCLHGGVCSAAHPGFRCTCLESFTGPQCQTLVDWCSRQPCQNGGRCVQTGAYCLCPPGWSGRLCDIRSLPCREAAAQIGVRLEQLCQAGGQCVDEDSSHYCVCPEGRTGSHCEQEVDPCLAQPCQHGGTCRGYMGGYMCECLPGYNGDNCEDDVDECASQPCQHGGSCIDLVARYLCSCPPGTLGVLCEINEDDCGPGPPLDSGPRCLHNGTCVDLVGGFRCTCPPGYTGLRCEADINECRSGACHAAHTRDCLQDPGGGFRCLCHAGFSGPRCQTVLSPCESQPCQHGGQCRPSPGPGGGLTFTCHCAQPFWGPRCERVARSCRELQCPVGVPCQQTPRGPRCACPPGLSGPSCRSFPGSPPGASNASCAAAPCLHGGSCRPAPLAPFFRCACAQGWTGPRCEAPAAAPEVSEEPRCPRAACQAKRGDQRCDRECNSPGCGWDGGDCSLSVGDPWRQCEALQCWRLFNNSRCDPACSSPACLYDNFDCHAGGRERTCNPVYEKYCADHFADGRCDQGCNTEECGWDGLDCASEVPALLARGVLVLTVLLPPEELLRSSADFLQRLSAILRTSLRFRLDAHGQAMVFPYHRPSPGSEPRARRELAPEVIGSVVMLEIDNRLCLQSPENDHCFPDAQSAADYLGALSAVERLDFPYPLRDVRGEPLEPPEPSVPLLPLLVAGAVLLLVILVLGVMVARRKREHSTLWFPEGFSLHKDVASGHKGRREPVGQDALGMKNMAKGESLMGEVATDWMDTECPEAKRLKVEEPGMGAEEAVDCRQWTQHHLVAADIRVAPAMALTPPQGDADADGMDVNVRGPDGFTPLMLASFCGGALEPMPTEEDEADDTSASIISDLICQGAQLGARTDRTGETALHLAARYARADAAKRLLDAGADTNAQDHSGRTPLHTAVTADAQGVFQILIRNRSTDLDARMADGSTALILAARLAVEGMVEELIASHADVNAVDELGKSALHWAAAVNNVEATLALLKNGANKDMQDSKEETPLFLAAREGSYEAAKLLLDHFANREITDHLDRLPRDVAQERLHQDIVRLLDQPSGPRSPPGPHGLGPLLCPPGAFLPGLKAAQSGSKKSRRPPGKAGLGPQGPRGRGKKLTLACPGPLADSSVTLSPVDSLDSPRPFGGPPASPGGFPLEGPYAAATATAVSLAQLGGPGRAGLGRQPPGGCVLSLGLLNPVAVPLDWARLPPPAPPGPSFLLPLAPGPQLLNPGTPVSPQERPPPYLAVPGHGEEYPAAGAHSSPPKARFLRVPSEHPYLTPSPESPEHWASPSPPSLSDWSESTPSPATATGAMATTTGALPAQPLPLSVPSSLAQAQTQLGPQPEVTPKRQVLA
# Pro-neuregulin-1, membrane-bound isoform (Homo sapiens), sequence (Q02297 whole entry, looked up, the tested form may be a part, canonical isoform): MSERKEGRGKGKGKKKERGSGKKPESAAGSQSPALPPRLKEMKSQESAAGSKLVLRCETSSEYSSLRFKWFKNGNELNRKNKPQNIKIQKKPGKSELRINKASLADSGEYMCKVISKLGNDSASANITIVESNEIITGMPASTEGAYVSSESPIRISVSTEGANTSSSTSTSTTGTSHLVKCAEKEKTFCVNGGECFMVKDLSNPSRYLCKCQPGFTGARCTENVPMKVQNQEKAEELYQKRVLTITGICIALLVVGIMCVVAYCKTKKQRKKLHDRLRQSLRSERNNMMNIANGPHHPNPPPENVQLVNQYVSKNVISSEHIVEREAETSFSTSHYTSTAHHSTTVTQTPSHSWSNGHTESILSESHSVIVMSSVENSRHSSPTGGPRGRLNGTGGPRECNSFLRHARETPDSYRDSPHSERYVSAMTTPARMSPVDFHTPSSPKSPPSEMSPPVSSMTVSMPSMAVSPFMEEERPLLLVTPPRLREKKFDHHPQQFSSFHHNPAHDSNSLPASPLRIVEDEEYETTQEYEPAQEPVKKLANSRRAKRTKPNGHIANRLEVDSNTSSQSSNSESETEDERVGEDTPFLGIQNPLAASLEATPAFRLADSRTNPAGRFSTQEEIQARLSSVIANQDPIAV
Structure (SMILES),composite z-score [1],composite z-score [2],composite z-score [3],composite z-score [4],composite z-score [5],composite z-score [6],composite z-score [7],z-score [8],composite z-score [9],composite z-score [10],composite z-score [11],z-score [12],z-score [13],z-score [14],composite z-score [15],z-score [16],composite z-score [17],composite z-score [18],composite z-score [19],composite z-score [20]
CCCCC(=C=CC[C@H](O)c1cccc(OCCO)c1)C[C@H](O)c1ccccn1,-0.37,0.0714,-0.112,0.528,-0.202,0.163,0.719,-0.692 (inactive),-0.157,-0.236,0.483,-1.2 (inactive),-1.12 (inactive),-1.68 (inactive),-0.639,1.34 (inactive),-0.165,0.395,-0.153,-0.13
O=C1O[C@@H](c2ccccc2)[C@@H](c2ccccc2)N2[C@@H](c3ccc(OCCO)cc3)[C@]3(C(=O)Nc4ccc(C#CCCO)cc43)[C@@H](C(=O)NC[C@H](O)c3ccccc3)[C@H]12,0.193,0.458,-0.0281,0.902,0.578,1.01,1.17,-0.772 (inactive),0.456,0.0052,1.54,2.55 (inactive),1.19 (inactive),4.63 (inactive),2.71,0.695 (inactive),0.409,1.25,0.667,0.258
COc1cc(OC)c(C(O)C2C=CC3C(=O)NC(=O)C3N2Nc2ccccn2)cc1Br (stereo not given),0.159,0.56,-0.0494,0.561,1.24,1.48,1.44,1.21 (inactive),0.0594,-0.141,1.49,-0.0137 (inactive),-0.289 (inactive),0.204 (inactive),0.645,-0.564 (inactive),0.0917,0.458,0.716,0.131
CCOC(=O)C1=CC[C@H]2C(=O)N(c3ccccc3)C(=O)[C@@H]12,-0.368,0.606,0.05,1.07,1.61,1.37,1.32,-0.775 (inactive),0.743,-0.0237,1.48,0.296 (inactive),-0.0087 (inactive),-0.487 (inactive),3.4,-0.981 (inactive),0.157,0.436,1.07,0.08
CCCC[C@H]1C[C@@H]1[C@@H]1N(P(=O)(c2ccccc2)c2ccccc2)C[C@@](O)(c2ccccc2)CC12CC2,0.666,-0.152,0.183,-0.102,1.45,0.862,0.541,1.11 (inactive),1.39,0.893,0.761,-0.841 (inactive),-7.02 (inactive),32.9 (active),3.06,-0.931 (inactive),0.356,-0.695,-0.317,0.0144
COC(=O)[C@]1(Cc2ccccc2)N=C(c2ccc(OCCCO)cc2)O[C@@H]1c1ccccc1N=[N+]=[N-],-0.186,0.179,-0.0268,-0.13,0.473,0.314,0.764,4.51 (inactive),0.551,0.0373,1.52,-0.701 (inactive),-1.01 (inactive),24.6 (active),1.82,-0.604 (inactive),-0.0389,1.15,0.58,-0.0987
COc1ccc(C(O)C2C=CC3C(=O)N(C)C(=O)C3N2N(c2ccccc2)c2ccccc2)c2ccccc12 (stereo not given),0.249,0.643,0.0346,0.412,0.295,0.85,0.894,-0.14 (inactive),0.284,0.576,0.474,0.388 (inactive),0.954 (inactive),0.375 (inactive),-0.124,-1.27 (inactive),0.242,0.575,0.563,-0.0283
COC(=O)[C@@]1(Cc2ccc(F)cc2)[C@H]2c3cc(C(=O)N(C)C)n(Cc4ccc(C)o4)c3C[C@H]2CN1C(=O)c1ccccc1,2.58,3.31,0.62,0.0793,0.0386,1.8,1.13,0.626 (inactive),2.31,0.683,0.323,-0.319 (inactive),-7.9 (inactive),0.792 (inactive),3.05,-0.386 (inactive),1.26,-0.386,-0.124,0.763
C=C(C(=O)CC[C@H](OC(C)=O)c1ccccc1OCCO)C(C)C,-0.214,-1.03,-0.0985,0.317,-0.926,-0.49,-0.862,-4.37 (inactive),-0.327,0.0854,0.316,-25 (active),-20.2 (active),-4.35 (inactive),-0.808,0.43 (inactive),-0.232,0.657,0.0937,-0.188
C[C@H]1C2[C@H](Cc3ccccc3)NC(=O)[C@]23C(=O)NCC(=O)N2CCC[C@H]2C(=O)NC/C=C/CCC/C=C/C3[C@@H]2O[C@]12C (stereo not given in full),-0.106,-0.511,-0.191,-0.261,-0.754,-0.0754,-0.125,-0.111 (inactive),-0.653,-0.249,-1.33,0.291 (inactive),-0.0836 (inactive),-0.0152 (inactive),-1.02,1.51 (inactive),-0.18,-0.627,-0.508,-0.278
CCOC(=O)C[C@H]1[C@H](OC(=O)c2ccc(C(=O)c3ccccc3)cc2)[C@@H](NC(=O)Cc2ccc(OC)cc2)c2cc(OCCCO)ccc2N1C(=O)c1ccc2ccccc2n1,-0.537,0.0267,-0.0887,0.371,0.298,0.843,0.325,-2.62 (inactive),0.612,-0.0994,0.794,0.328 (inactive),-0.22 (inactive),0.605 (inactive),1.6,0.213 (inactive),0.0768,0.666,1.16,0.0182
O=C1C2C=CC(C(O)c3ccc(F)cc3)N(Nc3ccc([N+](=O)[O-])cc3)C2C(=O)N1c1ccccc1 (stereo not given),0.0759,-0.358,0.16,0.305,1.45,2,1.37,-0.132 (inactive),1.02,0.0373,1.35,0.099 (inactive),1.75 (inactive),1.96 (inactive),3.27,-0.848 (inactive),0.187,0.257,1.1,-0.0435
C=CCN1Cc2ccccc2[C@@H]2OC(c3ccc(OCCCO)cc3)=N[C@]2(CCS(=O)(=O)c2ccccc2)C1=O,0.189,0.263,-0.04,0.345,1.55,0.721,1.24,-3.43 (inactive),0.804,-0.191,1.55,0.863 (inactive),1.45 (inactive),3.51 (inactive),3.35,0.953 (inactive),0.0642,0.704,1.01,-0.0261
Cc1ccc(S[C@]2(C(=O)O)CC(=O)N(Cc3ccccc3C(F)(F)F)[C@@H]2c2ccc(CO)cc2I)cc1,-0.0699,0.979,-0.1,-0.0146,-1.23,0.695,0.559,0.371 (inactive),-0.387,-0.334,0.471,-1.73 (inactive),-2.36 (inactive),0.695 (inactive),1.65,-1.11 (inactive),-0.205,-0.571,-1.02,-0.213
CC(c1ccccc1)C(O)C1C=CC2C(=O)N(c3ccccc3)C(=O)C2N1Nc1ccccc1 (stereo not given),-0.245,0.2,0.0878,1.13,1.55,1.53,1.34,-1.41 (inactive),1.38,0.179,1.54,0.205 (inactive),1.23 (inactive),0.442 (inactive),3.62,-0.702 (inactive),0.0008,0.833,1.05,0.0038
COCCCNC(=O)[C@@H]1c2ccccc2C(=O)N(Cc2ccccc2)[C@H]1c1ccc(CO)cc1,0.0981,0.361,-0.0952,0.12,0.712,0.943,0.565,-0.179 (inactive),0.418,0.253,0.726,-1.29 (inactive),-0.0108 (inactive),-0.212 (inactive),1.53,-0.167 (inactive),0.384,0.525,0.109,0.236
COc1ccc([C@H]2OC[C@@H]3CCC(=O)N32)cc1,-0.136,0.428,-0.169,0.733,0.471,0.0194,1.19,0.0543 (inactive),0.664,-0.0581,-0.136,-0.481 (inactive),-0.809 (inactive),0.981 (inactive),0.399,-0.013 (inactive),-0.0699,0.397,1.01,0.0826
COCCOC(=O)N1C(=O)[C@@]2(c3cc(C#CC4(O)CCCCCC4)ccc31)[C@H](c1ccccc1OCCO)N1[C@H](c3ccccc3)[C@H](c3ccccc3)OC(=O)[C@H]1[C@@H]2C(=O)N1CCc2cc(OC)c(OC)cc2C1,-0.207,0.788,-0.0685,0.542,1.03,1.6,1.19,-0.658 (inactive),0.223,0.177,1.55,2.46 (inactive),2.71 (inactive),5.86 (inactive),2.96,0.339 (inactive),-0.0903,1.24,1.05,0.0092
[N-]=[N+]=Nc1ccccc1C[C@@]1(C(=O)N2CCCCC2)N=C(c2ccc(OCCCO)cc2)O[C@@H]1c1ccccc1,0.155,1.1,0.0137,0.763,1.47,1.74,1.11,-4.6 (inactive),0.884,0.0873,1.14,-1.96 (inactive),-2.65 (inactive),0.737 (inactive),2.97,2.76 (inactive),0.101,0.0588,1.04,-0.0382
